“And” between values parts separate entries of the source, which are not always exact repeats. Equal values may be shown once. Inconclusive results are not listed. The source made the active and inactive calls. Calls follow the shape of the dose curve; as a rule, active = well fitted curve in the direction sought with a large enough effect; inconclusive = small, poorly fitted or top-dose-only effect, or another doubt; inactive = no such curve, though single readings can be large; an effect the other way counts as inactive or inconclusive.
How the values were obtained:
[1] = Viability qHTS for spleen associated tyrosine kinase inhibitor (SYKi) naive MV4-11 cells (AID 1963823); also: nearly all actives have a fitted effect of over 40% in size
How it was run: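 In this viability screen, compounds acted on SYK inhibitor naive MV4-11 cells for three days (72 hr, 37 C). Remaining viable cells were measured by CellTiter-Glo luminescence following a 10 min room-temperature development.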

[2] = Viability qHTS for spleen associated tyrosine kinase inhibitor (SYKi) drug resistant MV4-11 cells (AID 1963824); also: nearly all actives have a fitted effect of over 35% in size
How it was run: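 SYK inhibitor-resistant MV4-11 AML cells, 500 per well, added to predispensed compounds and incubated 72 hr at 37 C, 5% CO2. Viability measured by CellTiter-Glo luminescence after 10 min at room temperature.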

[3] = Quantitative highthroughput screen to assess conditional lethalithy of NOMO1 cells grown in RPMI1640 with untreated serum (RPMI+s) (AID 1963876); also: nearly all actives have a fitted effect of over 35% in size;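 as to Viability: 100% = DMSO wells and 0% = empty wells without cells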
How it was run: (§1)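 Each medium arm—HPLM with 10% dialyzed FBS, or RPMI1640 with 5 mM glucose and 10% untreated or dialyzed FBS—was screened against an 11-point, 3-fold compound titration for 48 h at 37 °C, with CellTiter-Glo luminescence as endpoint.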

[4] = Quantitative highthroughput screen to assess conditional lethalithy of SEM cells grown in Human Plasma-Like Medium with dialyzed fetal bovine serum (HPLM+ds) (AID 1963882); also: nearly all actives have a fitted effect of over 35% in size; as to Viability: series mostly up to about 46 µM
How it was run: as §1

[5] = Quantitative highthroughput screen to assess conditional lethalithy of SEM cells grown in RPMI1640 with unreated serum (RPMI+s) (AID 1963883); also: nearly all actives have a fitted effect of over 35% in size;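 as to Viability: 100% = DMSO wells and 0% = empty wells without cells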
How it was run: as §1

[6] = Quantitative highthroughput screen to assess conditional lethalithy of SEM cells grown in RPMI1640 with dialyzed fetal bovine serum (RPMI+ds) (AID 1963884); also: nearly all actives have a fitted effect of over 35% in size;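 as to Viability: series mostly up to about 46 µM; 100% = DMSO control wells and 0% = empty wells without cells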
How it was run: as §1

[7] = Cellular viability qHTS for adrenocortical cancer (ACC) cell line SW-13 (AID 1963989); settings: SW-13 ACC cells viability, CellTiter-Glo, 48 h; activity (max response): hits give low values; also: nearly all actives have a fitted effect of over 65% in size;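 as to activity (max response): cells grown in serum-free medium with ITS supplement; % is scaled to controls: 0 for no effect and ±100 for the full control effect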
How it was run: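 Luminescent ATP read-out (CellTiter-Glo, 20 min at room temperature) measured metabolically competent SW-13 cells after 48 h compound treatment. Final concentrations spanned up to 46 uM; bortezomib served as positive control.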

[8] = Cellular viability qHTS for adrenocortical cancer (ACC) cell line NCI-H295R (AID 1963990); also: nearly all actives have a fitted effect of over 60% in size
How it was run: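 IC50 and maximal efficacy derive from four-parameter logistic modelling of titration curves, with reads scaled between DMSO-only wells (0%) and doxorubicin hydrochloride (100% inhibition). Compounds spanned up to 46 uM over 48 h.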

[9] = Quantitative highthroughput screen to assess conditional lethalithy of P12 Ichikawa cells grown in RPMI1640 with dialyzed fetal bovine serum (RPMI+ds) (AID 1963880); settings: Potency: P12-Ichikawa viability; also: nearly all actives have a fitted effect of over 35% in size;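 as to Viability: 100% = DMSO wells and 0% = empty wells on each plate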
How it was run: as §1

[10] = Quantitative highthroughput screen to assess conditional lethalithy of P12 Ichikawa cells grown in Human Plasma-Like Medium with dialyzed fetal bovine serum (HPLM+ds) (AID 1963879); settings: Potency: viability; also: nearly all actives have a fitted effect of over 35% in size; as to Viability: series mostly up to about 46 µM
How it was run: as §1

[11] = Quantitative highthroughput screen to assess conditional lethalithy of P12 Ichikawa cells grown in RPMI1640 with untreated serum (RPMI+s) (AID 1963881); settings: Potency: viability; also: nearly all actives have a fitted effect of over 35% in size;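 as to Viability: series mostly up to about 46 µM; 100% = DMSO wells and 0% = empty wells without cells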
How it was run: as §1

[12] = Quantitative highthroughput screen to assess conditional lethalithy of NOMO1 cells grown in RPMI1640 with dialyzed fetal bovine serum (RPMI+ds) (AID 1963877); also: nearly all actives have a fitted effect of over 30% in size
How it was run: as §1

[13] = Quantitative highthroughput screen to assess conditional lethalithy of NOMO1 cells grown in Human Plasma-Like Medium with dialyzed fetal bovine serum (HPLM+ds) (AID 1963878); also: nearly all actives have a fitted effect of over 35% in size
How it was run: as §1
Potency is read from the fitted curve at half-maximal effect.

CC(C)Nc1cc(-c2c[nH]c(C(=O)N[C@H](CO)c3cccc(Cl)c3)c2)c(Cl)cn1
active: Potency [1] 2.91 µM and 2.09 µM | Potency [2] 1.64 µM and 2.63 µM | Potency [3] 14.8 µM | Potency [4] 20.9 µM | Potency [5] 18.6 µM | Potency [6] 16.6 µM | Potency [7] 15.8 µM | Potency [8] 8.91 µM

Nc1ccc(C(=O)Nc2cccc(-c3nc(N4CCOCC4)c4oc5ncccc5c4n3)c2)cn1
active: Potency [1] 10.3 µM | Potency [2] 3.66 µM | Potency [4] 20.9 µM | Potency [5] 18.7 µM | Potency [6] 20.9 µM
inactive: Potency [3] | activity (max response) [7] -13.4%

CCCCCNC(=O)N1CCC(CN(Cc2ccc(Cl)cc2)Cc2ccc([N+](=O)[O-])s2)C1 (configuration not stated)
active: Potency [1] 20.9 µM | Potency [2] 13.2 µM
inactive: Potency [3] | Potency [9]

CN1CCN(c2ncc(-c3cc(Cl)cc(Cl)c3Cl)c(N)n2)CC1
inactive: Potency [4] | Potency [5] | Potency [6]
active: Potency [1] 16.6 µM | Potency [2] 16.6 µM | Potency [3] 0.332 µM | Potency [10] 2.64 µM | Potency [8] 22.4 µM

COc1cc2ncn(-c3cc(OCc4ccccc4C(F)(F)F)c(C(N)=O)s3)c2cc1OC
active: Potency [1] 355 nM and 662 nM | Potency [2] 282 nM and 263 nM | Potency [3] 2.64 µM | Potency [9] 2.35 µM | Potency [11] 2.09 µM | Potency [5] 2.09 µM | Potency [6] 2.64 µM | Potency [7] 1.26 µM

Cc1cc(C(=O)N2CCN(c3cccc(Cl)c3)CC2)n(-c2ccccc2)n1
active: Potency [1] 1.46 µM | Potency [2] 1.46 µM | Potency [3] 7.43 µM | Potency [10] 1.48 µM | Potency [9] 2.96 µM | Potency [11] 3.32 µM | Potency [5] 2.64 µM | Potency [6] 1.87 µM | Potency [7] 0.355 µM | Potency [8] 0.447 µM

CCOC(=O)C1=C(C)NC2=C(C(=O)CC(C)(C)C2)C1c1ccc(-c2ccccc2)cc1 (configuration not stated)
inactive: Potency [3] | Potency [10] | Potency [9] | Potency [11] | activity (max response) [7] -12.6%
active: Potency [1] 23.5 µM | Potency [2] 18.4 µM and 18.6 µM | Potency [4] 18.7 µM | Potency [8] 10 µM

COc1ccc2cc([C@H](C)C(=O)O)ccc2c1
active: Potency [5] 9.35 µM | Potency [6] 10.5 µM
inactive: Potency [1] | Potency [2] | Potency [3] | Potency [10] | Potency [11] | activity (max response) [7] 13.9% and -10.9% | Potency [8]

Nc1ccc(C(=O)c2cc3c(ccc4ccccc43)[nH]2)cc1
active: Potency [1] 4.28 µM | Potency [2] 4.81 µM | Potency [3] 14.8 µM | Potency [10] 2.96 µM | Potency [9] 5.9 µM | Potency [11] 3.32 µM | Potency [5] 3.72 µM | Potency [6] 2.96 µM | Potency [7] 2.24 µM

O=C1Cc2cc(CCN3CCN(c4nsc5ccccc45)CC3)c(Cl)cc2N1
active: Potency [1] 11.9 µM and 9.2 µM | Potency [2] 3.35 µM and 4.11 µM
inactive: Potency [3] | Potency [10] | Potency [9] | Potency [11] | Potency [6]

CCC[C@@H]1C[C@@H](C(=O)N[C@@H]([C@H]2O[C@H](SC)[C@H](O)[C@@H](O)[C@H]2O)[C@@H](C)O)N(C)C1
inactive: Potency [1] | Potency [2] | Potency [3] | Potency [10] | Potency [9] | Potency [11] | Potency [5] | Potency [6] | Potency [8]

CNc1nccc(-c2cccnc2Oc2cc(C(=O)Nc3cccc(C(F)(F)F)c3)ccc2C)n1
inactive: Potency [3] | Potency [10] | Potency [9] | Potency [4] | Potency [6]
active: Potency [1] 517 nM and 1.18 µM | Potency [2] 1.3 µM and 2.09 µM

CCCCc1oc2ccccc2c1C(=O)c1cc(I)c(OCCN(CC)CC)c(I)c1
active: Potency [1] 18.8 µM and 16.6 µM | Potency [2] 23.7 µM and 18.6 µM | Potency [12] 20.9 µM | Potency [7] 31.6 µM | Potency [8] 22.4 µM
inactive: Potency [10] | Potency [9] | Potency [11] | Potency [4] | Potency [5]

NS(=O)(=O)c1cccc2c1C(=O)c1cccc(O)c1C2=O
active: Potency [1] 0.525 µM | Potency [2] 0.468 µM | Potency [12] 23.5 µM | Potency [13] 20.9 µM | Potency [9] 26.4 µM | Potency [4] 6.62 µM | Potency [5] 1.48 µM | Potency [6] 0.372 µM | Potency [7] 1.26 µM | Potency [8] 0.631 µM

CCN(CCO)CCCOc1ccc2c(Nc3cc(CC(=O)Nc4cccc(F)c4)[nH]n3)ncnc2c1
active: Potency [1] 0.0411 µM | Potency [2] 0.186 µM | Potency [12] 0.105 µM | Potency [10] 0.166 µM | Potency [9] 0.187 µM | Potency [11] 0.148 µM | Potency [4] 0.296 µM | Potency [5] 0.264 µM | Potency [6] 0.235 µM | Potency [7] 20 µM

COc1cc(C)c(Sc2cnc(NC(=O)c3ccc(CNC(C)C(C)(C)C)cc3)s2)cc1C(=O)N1CCN(C(C)=O)CC1 (configuration not stated)
active: Potency [1] 2.63 µM | Potency [2] 3.32 µM | Potency [12] 20.9 µM | Potency [13] 23.5 µM | Potency [4] 4.18 µM | Potency [5] 4.18 µM | Potency [6] 3.32 µM

Reference: PubChem BioAssay (NCATS)
